NS1 inh: qHTS Assay for Inhibitors of Influenza NS1 Protein Function. Potency, µM (top dose mostly 46.1 µM), inactives show top-dose activity, positive = more growth. actives 0.4% (n = 270,000). AID 2326, 2010; calls by dose curve; further: actives are rising curves; nearly all actives have a fitted effect of over 50% in size
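OD600 was taken as the measure of yeast growth restored by compound in an NS1-expressing S. cerevisiae strain. Cells had been washed out of glucose medium and diluted 1:100 into galactose -URA medium, pH 6.0.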
Cruzain inh Det: qHTS Assay for Promiscuous and Specific Inhibitors of Cruzain (with detergent) | actives 0.43% (n = 200,000) | Cruzipain (Trypanosoma cruzi), P25779 | Potency, µM, inactives show max response, negative = inhibition, actives largely listed as inhibitors | purified cruzain, Z-FR-AMC fluorescence, 0.01% Triton | AID 1478, 2009;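 further: plate controls were neutral wells for no effect and buffer without enzyme for full effect; nearly all actives have a fitted effect of over 40% in size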
Target sequence (P25779 123-467 limits assumed): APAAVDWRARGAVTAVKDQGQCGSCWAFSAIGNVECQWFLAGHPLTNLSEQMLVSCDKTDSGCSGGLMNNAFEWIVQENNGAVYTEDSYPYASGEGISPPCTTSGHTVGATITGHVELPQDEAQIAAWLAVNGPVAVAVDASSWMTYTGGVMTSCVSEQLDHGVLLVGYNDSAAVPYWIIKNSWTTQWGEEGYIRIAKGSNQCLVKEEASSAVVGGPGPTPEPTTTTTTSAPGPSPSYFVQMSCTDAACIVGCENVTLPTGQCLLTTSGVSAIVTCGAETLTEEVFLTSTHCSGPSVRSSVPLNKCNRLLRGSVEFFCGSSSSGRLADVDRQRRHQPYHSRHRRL
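Purified cruzain (1.5 nM final) was preincubated with compounds for 15 min at room temperature in 100 mM sodium acetate pH 5.5, 5 mM DTT, 0.01% Triton X-100. Reaction started with 2 uM Z-FR-AMC; AMC fluorescence change over 60 s gave activity.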
Cruzain inh noDet: qHTS Assay for Promiscuous and Specific Inhibitors of Cruzain (without detergent); purified cruzain, Z-FR-AMC fluorescence, no detergent; AID 1476, 2009; Potency, µM, without a hit: max response, negative = inhibition, hits mostly inhibitors; actives 2.3% (n = 200,000);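 further: plate controls were enzyme without inhibitor for no effect and buffer without enzyme for full effect; nearly all actives have a fitted effect of over 40% in size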
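Detergent-free condition (0.00005% Triton X-100) in acetate buffer pH 5.5 with DTT. 1.5 nM enzyme and compound were pre-mixed 15 min, then 2 uM Z-FR-AMC substrate added; reaction progress from fluorescence change between first and third reads (60 s).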
The depositor's hits bear a star; u = inconclusive; x = no result shown; ! = not active in a repeat. The full list was thinned out, with hits kept by preference. Unless noted, the call rests on the fitted dose curve; in most records, active means well fitted curve in the direction sought with a large enough effect; inconclusive means small, poorly fitted or top-dose-only effect, or another doubt; inactive means no such curve, though single readings can be large; an effect the other way counts as inactive or inconclusive. Potency means the concentration at half of the fitted maximal effect.

SMILES	NS1 inh	Cruzain inh Det	Cruzain inh noDet
CCc1ccccc1NC(=O)CSc1nc2ccccc2nc1Cc1cccc(OC)c1	x	1%	-11%
COc1ccc2[nH]cc(CCNc3ccnc(-c4cccc(NS(C)(=O)=O)c4)n3)c2c1	x	-4%	0%
Cc1nn(-c2ccccc2)c(Cl)c1C1C(C#N)=C(N)Oc2c1c(C)nn2-c1ccccc1 (stereo not drawn)	4%	-2%	2%
COc1cccc(OCC(=O)Nc2ccccc2-c2ccccc2)c1	0%	x	x
COc1cc2c(cc1NC(=O)CN1CCN(S(=O)(=O)c3ccccc3F)CC1)oc1ccccc12	5%	1%	25µM*
Cc1ccc2oc(-c3cccc(NC(=S)NC(=O)c4cccs4)c3)nc2c1	3%	0%	u
c1ccc2c(c1)CCN2CCN1CCc2ccccc21	-32%	6%	10µM*
COc1ccc(-c2csc(/C(C#N)=C/Nc3ccc4c(c3)OCCO4)n2)cc1	-2%	-4%	13µM*
CCc1ccc(NC(=O)C(CC)Sc2nc3cc4c(cc3c(=O)n2Cc2ccco2)OCO4)cc1 (stereo not drawn)	5%	6%	25µM*
CC(CNC(=O)CCn1c(=O)c2cccn2c2ccc(F)cc21)c1ccccc1 (stereo not drawn)	7%	-7%	30%
Cc1ccc(-c2nnn(CC(=O)N(c3cccc(O)c3)C(C(=O)NC(C)(C)C)c3cccs3)n2)o1 (stereo not drawn)	-6%	-7%	6%
COc1ccccc1C(=O)Nc1ccc(Oc2ncnc3sc(-c4ccccc4)cc23)cc1	1%	2%	6.3µM*
COc1ccccc1C1C2=C(N=c3s/c(=C/c4cccc(OCC(=O)O)c4)c(=O)n31)c1ccccc1CC2 (stereo not drawn)	u	28µM*	u
Cc1cc(Cl)ccc1NC(=O)c1cc(S(=O)(=O)N2CCOCC2)cn1C	x	-1%	-9%
COC(=O)c1c(NC(=O)c2ccccc2C(=O)O)sc2c1CCC2	27%	x	x
c1ccc(C2=NNC(c3ccco3)=Nc3ccccc32)cc1	14%	x	x
CCc1cccc(C)c1NC(=O)CN1C(=O)c2ccccc2Sc2ncccc21	x	-3%	u
Cc1cccc(OCCN2CSC(=S)N(C)C2)c1	-7%	-24%	-22%
COc1ccccc1NC(=O)CCn1nc(-c2ccccc2OC)c2c(C)cc(C)nc21	x	-5%	u
Cc1cccc(CSCCNC(=O)C2CCN(S(=O)(=O)Cc3ccccc3)CC2)c1	x	-3%	1%
O=C1c2cccc3cccc(c23)C(=O)N1c1nccs1	6%	-4%	6%
COc1ccc(-c2csc(-c3c(N)c(C(=O)c4ccccc4)n4ccccc34)n2)cc1OC	x	-3%	-12%
O=C(CCN1CCCCC1)c1ccc2c(c1)OCCO2	-81%	-14%	-26%
O=C(Cn1nnc(-c2ccc(Cl)cc2)n1)NCCC1=CCCCC1	-2%	10%	20µM*
COc1ccc2cc3cc(C(=O)N4CCN(Cc5ccc6c(c5)OCO6)CC4)oc3nc2c1	-60%	32µM*	0%
SMILES	NS1 inh	Cruzain inh Det	Cruzain inh noDet
COc1ccc(C2CC(c3ccccc3)=NN2C(=O)COC(=O)CNC(=O)c2ccccc2)cc1 (stereo not drawn)	17%	8.9µM*	10µM*
O=C(CCN1CCCC1Cc1ccccc1)c1ccc2c(c1)OCCO2 (stereo not drawn)	-222%	25µM*	20µM*
Clc1ccc(-c2nnc3sc(-c4ccc(Br)o4)nn23)c(Cl)c1	3%	-1%	20µM*
COc1ccccc1Nc1nc(-c2sc(N)nc2C)cs1	4%	x	x
COc1ccc(CNc2nc(-c3ccoc3)nc3ccccc23)c(OC)c1	x	-8%	16µM*
COc1ccc(-c2cc(=O)oc3cc(OCC(C)=O)ccc23)cc1	-5%	-5%	-7%
O=c1c(O)c(-c2ccc(O)c(O)c2)oc2cc(O)cc(O)c12	-8%	u	20µM*!
COc1cccc(-c2nc(NCc3ccccc3OC)c3ccccc3n2)c1	x	-1%	23%
Cc1ccc(S(=O)(=O)c2c(N)n(/N=C/c3ccco3)c3nc4ccccc4nc23)cc1C	u	-22%	16µM*
O=C(Nc1ccc(/C=C/c2nc3ccccc3o2)cc1)c1cccc(C(F)(F)F)c1	14%	-6%	7.9µM*
CC(C)C1O[C@H](/C=C\c2ccccc2)OCC1(C)C (stereo partly drawn)	3%	-1%	-2%
C[C@H]1C(c2ccccc2)=NN(c2ccccc2)[C@@H]1CO	x	2%	-27%
COC(C)=O	x	8%	0%
COc1ccc(OC)c(Nc2nc(-c3sc(NC(=O)CC(C)C)nc3C)cs2)c1	10%	-1%	-29%
O=C(CSc1ccc(Cl)cc1)Nc1nnc(-c2cccc([N+](=O)[O-])c2)s1	-5%	-2%	u
CC(=O)c1cccc(Nc2ncnc3c2cnn3-c2cccc(Cl)c2)c1	x	1%	-3%
Sc1ccc2ccccc2c1CNCc1ccccc1	0%	3%	-16%
O=c1cc(CN2CCN(c3ccccc3)CC2)c2c(ccc3ccccc32)o1	-19%	3%	u
CCOc1ccc(-c2cc3c(=O)n(CC(=O)NCc4ccccc4)ccn3n2)cc1	x	-1%	-1%
CCN(c1ccccc1)S(=O)(=O)c1ccc(NC(=O)c2cc(=O)c3cc(C)ccc3o2)cc1	x	-2%	4%
CCN=C=NCCCN(C)C	3%	13%	5%
O=C(Nc1nc2ccc(Cl)cc2s1)c1ccc(N2CCCCC2)c([N+](=O)[O-])c1	26%	-3%	5µM*
COc1ccccc1-c1cc(C(=O)Nc2sc3c(c2C#N)CCC(C)C3)c2ccccc2n1 (stereo not drawn)	3%	1%	3.2µM*
Cc1cnc(Nc2nc3ccccc3o2)nc1C(=O)Nc1cccc(C(F)(F)F)c1	-40%	-2%	-6%
COc1ccc2cc3cc(C(=O)NCc4ccc5c(c4)OCO5)oc3nc2c1	1%	-9%	-17%
COc1cccc(Cn2c(=O)c(-c3ccc(Cl)cc3)nc3cncnc32)c1	x	-1%	-17%
COc1ccc(NC(=O)[C@@H]2[C@@H]3C(=O)N(C4CCCCC4)C(=O)[C@@H]3C3c4ccccc4C=CN32)cc1 (stereo partly drawn)	u	-2%	16µM*
COc1cccc(-c2nc(N3CCN(c4ccccc4)CC3)c3ccccc3n2)c1O	20%	1%	10µM*
C[C@]12CC[C@H]3c4ccc(O)cc4CC[C@@H]3[C@H]1C/C(=N/O)[C@H]2O	-2%	-3%	-3%
CCOc1ccc(-c2nnc(SCC(=O)Nc3cccc(Cl)c3C)o2)cc1	x	-6%	u
